Test results: PubChem BioAssay (NCI)
The panel holds about 83,000 compounds, 20% with a hit somewhere; the sample as a whole holds those more often.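 Method: cells in 96-well plates; compound added at one concentration; 48 h incubation; percent growth measured; values under 10 scored active.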 Values without a mark were called inactive. The source made the active and inactive calls.

Tested on: HOP-92 NSCLC
Assay: NCI-60 one-dose screen, 48 h (100 = growth as untreated, 0 = no growth, -100 = all killed)
Conditions: 10 µM unless noted
Procedure: Growth inhibition of the HOP-92 human Non-Small Cell Lung tumor cell line is measured as a screen for anti-cancer activity. Cells are grown in 96 well plates and exposed to the test compound for 48 hours. Compounds are tested at a single concentration, which is 10^-5 M for most compounds. The reported endpoint is percent growth (GI% or GIPRCNT), where numbers from 0 - 100% represent growth inhibition, and numbers from -100% - 0 represent cell death. For example, a value of 40 represents 60% growth inhibition. A value of 0 means no net growth occurred over the course of the experiment. A value of -40 indicates 40% of cells at the beginning of the experiment died by the end of the experiment. A value of -100 means all cells are dead at the end of the experiment.
NCI-60 Human Tumor Cell Lines Screen was performed using the standard one-dose NCI protocol, which is described in more detail at https://dtp.cancer.gov/discovery_development/nci-60/default.htm.
Compounds with GIPRCNT values below 10 were considered active. Activity score was based on GIPRCNT using the following formula: […]
Score is 0 for GIPRCNT values of 100 or above, 50 for GIPRCNT values of 0, and 100 for GIPRCNT values of -100.

Row | Structure (SMILES) | growth
1 | N=C1C(c2nc(-c3ccc(Br)cc3)cs2)=C(O)CN1CC1CCCO1 (stereo not given) | 69.6%
2 | C=C1C(=O)O[C@H]2[C@H]1CC/C(CNC(=O)/C=C/c1ccc(Cl)cc1Cl)=C\CC[C@@]1(C)O[C@@H]21 | -50.8% (active)
3 | COc1cc2nc(Cl)nc(Nc3ccc(S(=O)(=O)Nc4nccs4)cc3)c2cc1OC | 118%
4 | COc1ccc(Cl)cc1NC(=O)C(Br)C(Br)C(=O)O (stereo not given) | 53.5%
5 | Cn1c(-c2c(N)n(Cc3ccc(C(F)(F)F)cc3)c3nc(C#N)c(C#N)nc23)nc2ccccc21 | -48% (active)
6 | CN(C)c1ccc(-c2cc(-c3ccc(Nc4nc(Nc5ccc(Cl)cc5)nc(Nc5ccc(Cl)cc5)n4)cc3)no2)cc1 | -11.5% (active)
7 | O=C(Nc1ccc(Nc2ccncc2)cc1)c1ccc(C(=O)Nc2ccc(Nc3ccncc3)cc2)cc1 | 28.9%
8 | CC(=O)C(C)Cc1cc2c(cc1C)C(C)(C)CCC2(C)C (stereo not given) | 85.7%
9 | O=C(Nc1ccc(Cl)cc1)Nc1ccc(Cl)c(C(F)(F)F)c1 | -14.8% (active)
10 | COc1nc(N(C)O)nc(N(C)O)n1 | 52.8%
11 | CN(C)CC1C(=O)O[C@H]2[C@H]1CC/C(COC(=O)c1cc3ccccc3[nH]1)=C\CC[C@@]1(C)O[C@@H]21 (stereo not given in full) | -63.8% (active)
12 | COc1ccc(/C=c2\nc3n(-c4ccccc4)c4nc5c6c(sc5c(=N)n4n-3c2=O)CCCC6)cc1 | 63.4%
13 | Cc1ccc(NS(=O)(=O)c2ccc3c(c2)C(=O)CC(c2ccc(C(=O)C(C)C)cc2)N3)cc1C (stereo not given) | 67.9%
14 | COc1cc(C(=O)c2cc(C)c3[nH]c4ccc(Cl)cc4c3c2C)cc(OC)c1OC | 38.6%
15 | COc1cccc(-c2nn(-c3ccccc3)cc2-c2ccnc(NCCCNC(=O)c3ccc(F)cc3)c2)c1 | 57.4%
16 | CCCCCc1nc2c(c3c1CCCC3)CCCC2 | 56.2%
17 | CN(C)CCC=C1c2ccccc2C(C)(C)c2ccccc21 | 36.7%
18 | COC(=O)c1c2c(c[n+]([O-])c1C)C(=O)C=CC2=O | 70.8%
19 | C#CCOc1nc(C)cc(C)c1C#N | 71.4%
20 | COc1cccc(-c2nn(-c3ccccc3)cc2-c2ccnc(NCCCNC(=O)c3cccc(C(F)(F)F)c3)c2)c1 | 9.4% (active)

Row | Structure (SMILES) | growth
21 | COC(=O)c1c2c(c(C)[n+]([O-])c1C)C(=O)C(NCc1ccc(F)cc1)=CC2=O | 42.5%
22 | Oc1c(CN2CCCC2)cc(COCc2ccc(Br)cc2)c2cccnc12 | 27.6%
23 | COc1ccc2nc(NNC(=O)c3cnccn3)c3cccn3c2c1 | 29.3%
24 | N#CC1=C(NC=O)Oc2c(ccc3ccccc23)C1c1ccccc1 (stereo not given) | 42.6%
25 | COc1ccc2c(c1)C(=O)/C(=C/c1cccc(OCC(=O)Nc3nc(C)c(C)s3)c1)O2 | -74.8% (active)
26 | CCCCCCCCCOc1c(OC)cc(C2CC(=O)Nc3c2c(C)nn3-c2nc3ccccc3[nH]2)cc1OC (stereo not given) | -23.4% (active)
27 | Cc1cc(NCc2cc(Nc3ccnc4cc(Cl)ccc34)ccc2F)nc(N2CCN(C)CC2)n1 | 45.4%
28 | Cc1ccc(C(=O)C2=C(O)C(=O)N(Cc3cccnc3)C2c2ccccc2F)o1 (stereo not given) | 83.9%
29 | COc1cccc(-c2nc3sccn3c2-c2ccnc(NCCNS(=O)(=O)c3ccc(C(F)(F)F)cc3)c2)c1 | 34.4%
30 | Cn1cc(-c2csc(-c3cccc(F)c3)n2)c2cccnc21 | -59.6% [100 µM] (active)
31 | O=C1CC(N2C(=O)/C(=C/C(Cl)=C\c3ccc([N+](=O)[O-])cc3)SC2=S)C(=O)N1c1ccc(O)cc1 (stereo not given) | -6.73% (active)
32 | CC(=O)[C@@H]1CC[C@]2(COS(=O)(=O)c3ccc(C)cc3)CC[C@]3(C)[C@H](CC[C@@H]4[C@@]5(C)CCCNC(C)(C)[C@@H]5CC[C@]43C)[C@@H]12 | 57.6%
33 | N#Cc1nc(C#N)c(Sc2ccccc2)c(Sc2ccccc2)c1Sc1ccccc1 | -31.7% (active)
34 | Cc1cc(NCCCCNc2ccnc3cc(Cl)ccc23)nc(Nc2ccc(C(=O)N3CCCCC3)cc2)n1 | 63.6%
35 | N#Cc1c(N)nn(C(=O)c2ccc(NC(=O)c3ccccn3)cc2)c1-c1ccc(Cl)cc1 | 7.04% (active)
36 | N#CCN1C(=O)C2C3=C(CCCC3)SC2N=C1CN1CCCC1 (stereo not given) | -1.97% (active)
37 | CC(CCc1ccc(Cl)c(Cl)c1)NCc1ccc(C(C)(C)C)cc1 (stereo not given) | 59.5%
38 | CC(=O)O[C@]1(C(C)=O)CCC2C3C[C@H](C)C4=CC(=O)CC[C@]4(C)C3CC[C@@]21C (stereo not given in full) | 89.9%
39 | COc1ccc(C2c3ccc4ccccc4c3Oc3nc(C)[nH]c(=O)c32)cc1 (stereo not given) | 91%
40 | COC(=O)[C@]12CC[C@@H](C)[C@H](C)[C@@H]1C1=CC[C@@H]3[C@@]4(C)C(C=O)=C[C@@](C)(COC(=O)c5ccco5)[C@@H]4C(=O)C[C@@]3(C)[C@]1(C)CC2 | 31.8%
